Hits are enriched below; roughly 1.2% of the tested compounds scored in any of these assays.
Rev-erbA mod = Rev-erb alpha (human) modulation | P20393 | Rev-erbα–FITC-DNA binding, fluorescence polarization, 90 min | activity, % at 10 µM | hit rate 0.79% among 370,000 | AID 1259318;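 active means activity above about 14%, limit read from the data; passing the limit was not always enough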
PG9 Ab binder = PG9 antibody binding by small molecule; TR-FRET gp120-PG9 antibody binding; inhibition, % at 6.7 µM; hit rate 0.43% among 360,000; AID 624416; in the data active means inhibition above about 8.5%
PKA-R1A activ = PKA-R1A complex activation; PKA-R1A dissociation, Cy5-IP20 fluorescence polarization; scaled: DMSO 0%, 113 µM cGMP 100%; activation, % at 11.4 µM; hit rate 0.083% among 340,000; AID 504707;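 active means percent activation above the mean of all tested compounds plus 3 SD, cut at about 19% in these data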;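 further: higher means more PKAc released from R1A so a rise in polarization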
PKA-R2B activ = PKA-R2B complex activation. PKA-R2B holoenzyme dissociation, Cy5-IP20 fluorescence polarization; R2B truncated from residue 108, S112A mutant; 0% DMSO only, 100% 113 µM cGMP. hit rate 0.079% among 340,000. P22694+P31323. activation, % at 11.4 µM. AID 504700;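 active means activation above a cutoff set at the mean over all compounds plus 3 SD, cut at about 18% in these data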;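 further: higher means more holoenzyme dissociation and a rise in polarization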
Target sequence (P31323 whole entry, looked up, other chains not shown, the tested form may be a part): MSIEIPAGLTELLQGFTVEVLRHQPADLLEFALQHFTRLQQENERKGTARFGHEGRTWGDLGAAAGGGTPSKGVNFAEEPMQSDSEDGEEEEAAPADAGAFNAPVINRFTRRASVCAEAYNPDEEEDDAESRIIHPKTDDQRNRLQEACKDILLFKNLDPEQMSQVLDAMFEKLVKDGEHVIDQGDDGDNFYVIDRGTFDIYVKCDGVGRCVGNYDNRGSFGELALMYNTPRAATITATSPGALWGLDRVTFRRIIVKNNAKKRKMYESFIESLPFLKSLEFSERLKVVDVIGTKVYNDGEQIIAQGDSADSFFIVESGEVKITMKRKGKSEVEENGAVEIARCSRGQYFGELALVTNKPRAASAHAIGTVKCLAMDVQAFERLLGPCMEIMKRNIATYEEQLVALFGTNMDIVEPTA
PG9 bind confirm = PG9 antibody binding, confirmed | shares compounds with PG9 Ab binder | TR-FRET PG9 antibody binding, biochemical | inhibition, % at 6.7 µM | hit rate 90% among 1,500 | AID 651571; in the data active means inhibition above about 9%
PGV04 Ab binding = PGV04 control antibody binding, counter-screen. shares compounds with PG9 Ab binder. TR-FRET PGV04 antibody-gp120 binding, biochemical. inhibition, % at 6.7 µM. hit rate 95% among 1,500; in the data active means inhibition above about 9.5%
PG9 binder DR = small molecules binding HIV-1 gp120 antibody PG9; IC50, µM; TR-FRET PG9 antibody-gp120 binding inhibition; shares compounds with PG9 Ab binder; 95 tested, under 10 active; in the data active means IC50 below about 10 µM
PGV04 binding DR = counter-screen for PG9 binders: binding to control antibody PGV04. shares compounds with PG9 Ab binder. TR-FRET binding to control antibody PGV04. IC50, µM. hit rate 20% among 95
PG126 binding DR = counter-screen for PG9 binders: binding to control antibody PG126; shares compounds with PG9 Ab binder; TR-FRET binding to antibody PG126, counterscreen; AID 651939; hit rate 20% among 95; IC50, µM
Of the large screens only hits and unclear results are named; the others gave an inactive call (follow-up assays come after a bar, where shown). Unless noted, no stated cut-off is given here; in the data, active means IC50 below about 9 µM; inactive means the rest.

O=C(Nc1ccc(Br)c2ccccc12)c1ccc2ccccc2c1O	PG9 Ab binder 36 | PG9 bind confirm 31 | PGV04 Ab binding 37
CN1CCN(NC(=O)c2cc(-c3ccc(Br)s3)nc3ccccc23)CC1	PG9 Ab binder 19 | PG9 bind confirm 39 | PGV04 Ab binding 68
COc1ccccc1NS(=O)(=O)c1cccc(NC(=O)c2[nH]c(C)c(C(C)=O)c2C)c1	PG9 Ab binder 12 | PG9 bind confirm 21 | PGV04 Ab binding 19 | PG9 binder DR inactive | PGV04 binding DR inactive | PG126 binding DR inactive
Oc1ccc(N=Nc2ccc(Br)cc2)c(O)c1	none
O=C(CNC(=O)c1ccc(Cl)cc1)OCC(=O)c1ccccc1	none
O=C(CSc1nc(-c2ccccc2)nc2ccccc12)Nc1cccc(C(=O)O)c1	PG9 Ab binder 15.6 (no result: PKA-R1A activ, PKA-R2B activ) | PG9 bind confirm 14.9 | PGV04 Ab binding 22.0
Cc1cc2ccccc2nc1SCC(=O)NC1CCCC1	PG9 Ab binder 9.7 (no result: PKA-R1A activ, PKA-R2B activ) | PG9 bind confirm 15.0 | PGV04 Ab binding 17.5
O=C(Nc1ncc(Cc2ccc(SC(F)F)cc2)s1)c1ccc(OC(F)F)cc1	PG9 Ab binder 22 | PG9 bind confirm 12 | PGV04 Ab binding 18
COc1ccc(/C=C/C(=O)NC2=NCCS2)c(OC)c1	none (no result: PG9 Ab binder, PKA-R1A activ, PKA-R2B activ)
CCC(C)c1ccc(NC(=O)CSc2nnc(-c3cccc(C)c3)n2C)cc1 (stereo not given)	none (no result: PG9 Ab binder, PKA-R1A activ, PKA-R2B activ)
Cc1nc(SCCC(=O)O)c2ccccc2n1	PG9 Ab binder 22 (no result: Rev-erbA mod) | PG9 bind confirm 19 | PGV04 Ab binding 24
COc1ccc2nc(NC(=O)CSc3nc4ccccc4o3)sc2c1	PG9 Ab binder 21.3 | PG9 bind confirm 27.1 | PGV04 Ab binding 45.5
COC(=O)[C@]12C[C@H](CC(=O)N3CCN(C(=O)c4ccco4)CC3)C(=O)N(Cc3ccc(Cl)cc3Cl)C1=C[C@H](C(C)(C)C)O[C@@H]2C	none (no result: PG9 Ab binder, PKA-R1A activ, PKA-R2B activ)
Cc1ccc(NC(=O)Cn2c(=O)c3cccn3c3ccccc32)cc1	PG9 Ab binder 21 | PG9 bind confirm 19 | PGV04 Ab binding 27
Cc1ccc(-c2nsc(SCC(=O)NCc3ccc4c(c3)OCO4)n2)cc1	PG9 Ab binder 16 | PG9 bind confirm 18 | PGV04 Ab binding 21
O=C(COC(=O)c1cc(Cl)ccc1O)c1ccc2c(c1)OCO2	PG9 Ab binder 11 | PG9 bind confirm 10 | PGV04 Ab binding 15
Cc1ccnc(N2CCC(C(=O)Nc3ccc4c(c3)CCC4)CC2)n1	PG9 Ab binder 37 | PG9 bind confirm 44 | PGV04 Ab binding 61
Nc1ncnc(N)c1N=Nc1ccccc1	none
CC(=O)Nc1ccc(S(=O)(=O)Nc2nc3ccccc3nc2-n2ccc(=NC(=O)c3ccc(F)cc3)cc2)cc1	PG9 Ab binder 41.5 | PG9 bind confirm 50.2 | PGV04 Ab binding 80.7
O=C(Cn1c2ccc(F)cc2c2nc3n(c(=O)c21)CCS3)NC1CCCC1	none
CCCOc1ccc(C2C(C(=O)c3ccco3)=C(O)C(=O)N2CCCn2ccnc2)cc1 (stereo not given)	PG9 Ab binder 19 | PG9 bind confirm 24 | PGV04 Ab binding 28
c1ccc(-c2nccc(-c3ccc(-n4cnc5ccccc54)cc3)n2)cc1	PG9 Ab binder 15.2 | PG9 bind confirm 19.4 | PGV04 Ab binding 14.2 | PG9 binder DR inactive | PGV04 binding DR inactive | PG126 binding DR inactive
C[C@H]1[C@@H](OC(=O)Nc2ccc(Cl)cc2)CC[C@@]23CCCN2C(=O)CCC[C@@H]13	none (no result: PG9 Ab binder, PKA-R1A activ, PKA-R2B activ)
CC(=O)c1sc(C(C)(C)C)cc1NC(=O)c1ccccc1C(=O)O	PG9 Ab binder 48 (no result: PKA-R1A activ, PKA-R2B activ) | PG9 bind confirm 57 | PGV04 Ab binding 65
COc1ccc(-c2nnc(-c3ccc(N(C)C)cc3)o2)cc1	none
Cc1cc(C)cc(NC(=O)CSc2nc3ccncc3[nH]2)c1	none
O=C(O)c1ccccc1C(=O)c1cccc2c(Br)cccc12	PG9 Ab binder 54 | PG9 bind confirm 68 | PGV04 Ab binding 83
C[C@@H](N)C(=O)Nc1ccc(Cl)cc1C(=O)c1ccc[nH]1	none (no result: PG9 Ab binder, PKA-R1A activ, PKA-R2B activ)
CCC(=O)NCC[C@@H]1CCc2ccc3c(c21)CCO3	none (no result: PG9 Ab binder, PKA-R1A activ, PKA-R2B activ)
COc1cc(OC)cc(C(=O)NC2CCSC2=O)c1 (stereo not given)	PG9 Ab binder 15 | PG9 bind confirm inactive | PGV04 Ab binding 39
CCN(Cc1ccccc1)C(=O)CCCN1C(=O)COc2ccc(C)cc21	none (no result: PG9 Ab binder, PKA-R1A activ, PKA-R2B activ)
CCCCC(=O)Nc1ccc(C(=O)Nc2ccc(S(=O)(=O)N3CCCC3)cc2)cc1	PG9 Ab binder 18.0 | PG9 bind confirm 19.0 | PGV04 Ab binding 38.1
O=C1COc2ccc(C(=O)COC(=O)c3ccc(F)cc3Cl)cc2N1	PG9 Ab binder 32 | PG9 bind confirm 37 | PGV04 Ab binding 47
COC(=O)[C@H](C(C)C)N(CCc1cn(Cc2ccccc2)nn1)S(=O)(=O)c1ccccc1Br	none (no result: PG9 Ab binder, PKA-R1A activ, PKA-R2B activ)
CN(CCO)c1ccc2c(c1)Oc1ccccc1CN(Cc1cn(Cc3ccccc3C(F)(F)F)nn1)S2(=O)=O	none (no result: PG9 Ab binder, PKA-R1A activ, PKA-R2B activ)
CCOc1cccc(C2C(C(=O)c3ccc(C)o3)=C(O)C(=O)N2Cc2ccncc2)c1 (stereo not given)	none
Cc1ccc(C(=O)Nc2nnc(NC(=S)Nc3ccccc3)s2)cc1	PG9 Ab binder 12.0 | PG9 bind confirm 16.4 | PGV04 Ab binding 20.2
CCOc1cccc(C2C(C(=O)c3ccc(C)o3)=C(O)C(=O)N2CCCn2ccnc2)c1 (stereo not given)	PG9 Ab binder 9.1 | PG9 bind confirm 15 | PGV04 Ab binding 19
COc1ccc2cc1Oc1cc3c(cc1OC)CC[N+](C)(C)[C@H]3Cc1ccc(cc1)Oc1c(OC)c(OC)cc3c1[C@@H](C2)[N+](C)(C)CC3	none (no result: PG9 Ab binder, PKA-R1A activ, PKA-R2B activ)
CCCCC1=CC2=C(c3ccco3)C(=O)C(C)(OC(=O)c3ccc(OC)cc3)C(=O)C2=CN1Cc1ccccc1 (stereo not given)	PG9 Ab binder 24.0 | PG9 bind confirm 27.7 | PGV04 Ab binding 33.4
CCOc1ccc(-n2c(SCC(=O)Nc3ccc(Br)cc3)nc3n[nH]c(C)c3c2=N)cc1	none
CNC(=O)CSc1nc2nc(C)cc(C)n2n1	none
O=c1cc(-c2ccccc2)oc2ccc3ccccc3c12	PG9 Ab binder 15 | PG9 bind confirm 16 | PGV04 Ab binding 24
COC(=O)C12C=C3CC(C4CC4)=C3C(=O)N1Cc1[nH]c3ccccc3c1C2 (stereo not given)	none (no result: PG9 Ab binder, PKA-R1A activ, PKA-R2B activ)
Cc1ccccc1N(C)C(=O)CN1CCN(c2nc(-c3ccccc3)cs2)CC1	none (no result: PG9 Ab binder, PKA-R1A activ, PKA-R2B activ)
CCOC(=O)Cn1c(=NC(=O)CC)sc2c(C)cc(C)cc21	PG9 Ab binder 11.5 | PG9 bind confirm 14.8 | PGV04 Ab binding 23.2
CS(=O)(=O)c1nc(-c2ccc(Br)cc2)cc(-c2ccccc2)c1C#N	none
O=C(Nc1nccs1)c1cc2sccc2n1Cc1ccc(F)cc1	PG9 Ab binder 9.4 | PG9 bind confirm 15 | PGV04 Ab binding 19
